Test results: PubChem BioAssay (NCATS)
Records with an inconclusive call do not appear. Unless noted, calls follow the shape of the dose curve; as a rule, active = well fitted curve in either direction with a large enough effect (not every such curve was filed as active); inconclusive = small, poorly fitted or top-dose-only effect, or another doubt; inactive = flat fitted curve, though single readings scatter.

Tests used:
[1] = AP1 Signaling Pathway (AID 357); conditions: ME-180 AP-1-bla reporter, EGF-induced, beta-lactamase ratio, 5 h; at 17.2 µM (top of the series) unless noted;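 also: ME-180 reporter cells stimulated with EGF at its EC50 level; % is scaled to controls: 0 for no effect and ±100 for the full control effect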
In short: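 Beta-lactamase reporter under AP-1 response element, ME-180 background. Stimulus: EC50 EGF. Compound exposure 5 h, 37 °C. Detection: CCF4, 2.5 h RT, 460/530 nm. Values: AC50 from titration.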

[2] = NFAT Signaling Pathway (AID 444); conditions: Jurkat NFAT-bla M1, carbachol, beta-lactamase ratio, 5 h; at 17.2 µM (top of the series) unless noted;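 also: carbachol stimulus at about its EC50 of 1 µM final; % is scaled to controls: 0 for no effect and ±100 for the full control effect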
In short: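 Jurkat cells carrying an NFAT-driven β-lactamase reporter and co-transfected muscarinic M1 receptor were treated with compound plus carbachol (1 uM final, an EC50 level) for 5 h at 37 °C. CCF4 loading followed for 1 h at RT; 460/530 nm ratio gave %activity.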

[3] = Stat Signaling Pathway (AID 446); conditions: ME-180 (cervical carcinoma) SIE beta-lactamase reporter, IL-6 stimulated, 5 h; at 17.2 µM (top of the series) unless noted;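 also: ME-180 cervical cancer cells given 40 pM IL-6 alongside compound; SIE-controlled beta-lactamase reporter measured as 460/530 nm FRET emission ratio; % is scaled to controls: 0 for no effect and ±100 for the full control effect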
In short: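 IL-6/STAT signaling read in ME-180 cells via an SIE beta-lactamase reporter. Stimulus was 40 pM IL-6 (its AC50) for 5 hrs, so both activation and inhibition register.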

[4] = target: Glucocorticoid receptor (Homo sapiens) (UniProt P04150); test: GR-GFP Redistribution (AID 450;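 active = compounds whose dose series gives a full or clear partial fitted curve of increased nuclear translocation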; also: potency is read from the fitted curve at half-maximal effect)
Sequence of Glucocorticoid receptor (Homo sapiens) (P04150 whole entry, looked up): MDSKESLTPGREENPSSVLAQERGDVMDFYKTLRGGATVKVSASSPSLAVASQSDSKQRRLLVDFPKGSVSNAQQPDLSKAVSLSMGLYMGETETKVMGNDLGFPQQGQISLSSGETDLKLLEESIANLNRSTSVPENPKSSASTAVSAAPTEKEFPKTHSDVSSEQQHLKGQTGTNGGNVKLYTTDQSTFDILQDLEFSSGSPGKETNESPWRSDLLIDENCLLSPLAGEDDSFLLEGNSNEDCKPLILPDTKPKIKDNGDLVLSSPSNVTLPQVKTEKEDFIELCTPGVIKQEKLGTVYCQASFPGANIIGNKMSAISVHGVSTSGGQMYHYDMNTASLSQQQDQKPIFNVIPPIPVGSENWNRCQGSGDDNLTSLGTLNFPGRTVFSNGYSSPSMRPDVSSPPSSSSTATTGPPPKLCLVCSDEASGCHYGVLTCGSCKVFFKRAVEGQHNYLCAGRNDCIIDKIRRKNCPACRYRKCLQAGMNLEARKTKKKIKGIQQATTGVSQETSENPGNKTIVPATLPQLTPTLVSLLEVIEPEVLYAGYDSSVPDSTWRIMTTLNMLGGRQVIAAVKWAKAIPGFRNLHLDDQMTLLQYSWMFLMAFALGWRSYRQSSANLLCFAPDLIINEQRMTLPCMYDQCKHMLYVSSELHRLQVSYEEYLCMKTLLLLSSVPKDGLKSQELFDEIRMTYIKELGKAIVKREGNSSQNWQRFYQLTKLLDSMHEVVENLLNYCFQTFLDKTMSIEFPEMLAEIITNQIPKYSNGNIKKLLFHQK

COc1ccc(C(=O)c2oc3nc(C)cc(C)c3c2N)cc1
inactive: activity change, negative = inhibition [1] -14.2% | activity change, negative = inhibition [2] 13% | activity, negative = inhibition [3] -8.18% | Potency [4] > 20.6 µM

CCCOc1ccc(/C(O)=C2/C(=O)C(=O)N(CCN(C)C)C2c2ccc(OC)c(OC)c2)cc1 (stereo not given)
inactive: activity change, negative = inhibition [1] -7.95% | activity change, negative = inhibition [2] 5.84% | activity, negative = inhibition [3] -1.07% | Potency [4] > 20.6 µM

O=C(O)c1ccc(C2CCCCC2)cn1
inactive: activity change, negative = inhibition [1] 12.7% | activity change, negative = inhibition [2] -13.3% | activity, negative = inhibition [3] 15.1% | Potency [4] > 20.6 µM

O/N=C(\c1ccc2c(c1)OCCO2)C1CCCCC1
inactive: activity change, negative = inhibition [1] -6.69% | activity change, negative = inhibition [2] -7.17% | activity, negative = inhibition [3] -14% | Potency [4] > 20.6 µM

CCOc1ccc(/C(O)=C2/C(=O)C(=O)N(c3nc(C)c(C)s3)C2c2ccco2)cc1 (stereo not given)
inactive: activity change, negative = inhibition [1] -13.5% | activity change, negative = inhibition [2] 20.9% | activity, negative = inhibition [3] -19% | Potency [4] > 20.6 µM

C=CCOc1ccc(C2/C(=C(\O)c3ccc(F)cc3)C(=O)C(=O)N2CCCN(C)C)cc1 (stereo not given)
inactive: activity change, negative = inhibition [1] 4.74% | activity change, negative = inhibition [2] -5.15% | activity, negative = inhibition [3] 17% | Potency [4] > 20.6 µM

CC(=O)C1=C(O)C(=O)N(c2ccc(C(=O)O)cc2)C1c1ccccc1 (stereo not given)
inactive: activity change, negative = inhibition [1] 5.75% | activity change, negative = inhibition [2] -2% | activity, negative = inhibition [3] 0.835% | Potency [4] > 20.6 µM

COc1cc(Cn2ccnc2)c(OC)cc1Cn1ccnc1
inactive: activity change, negative = inhibition [1] 5.72% | activity change, negative = inhibition [2] -19.5% | activity, negative = inhibition [3] 4.23% | Potency [4] > 20.6 µM

CN1C(=O)NC(NC(=O)c2ccco2)(C(F)(F)F)C1=O (stereo not given)
inactive: activity change, negative = inhibition [1] 3.54% | activity change, negative = inhibition [2] 4.93% | activity, negative = inhibition [3] 9.87% | Potency [4] > 20.6 µM

CC(C)c1ccc(O)c(N)c1
inactive: activity change, negative = inhibition [1] -2.33% | activity change, negative = inhibition [2] 12.3% | activity, negative = inhibition [3] 2.34% | Potency [4] > 20.6 µM

Cc1nnc2n(Cc3ccccc3)c(=O)c3c4c(sc3n12)CN(Cc1ccccc1)CC4
inactive: activity change, negative = inhibition [1] 3.27% | activity change, negative = inhibition [2] -8.71% | activity, negative = inhibition [3] 5.01% | Potency [4] > 20.6 µM

Cc1cc(=O)oc(C)c1C(=O)NCC1CCCO1 (stereo not given)
inactive: activity change, negative = inhibition [1] 2.9% | activity change, negative = inhibition [2] -0.802% | activity, negative = inhibition [3] 1.38% | Potency [4] > 20.6 µM

COCCNc1oc(-c2ccc(C)cc2)nc1C#N
inactive: activity change, negative = inhibition [1] -6.25% | activity change, negative = inhibition [2] 1.1% | activity, negative = inhibition [3] 0.279% | Potency [4] > 20.6 µM

CC1(C)CN(O)CCN1O
inactive: activity change, negative = inhibition [1] 29.1% | activity change, negative = inhibition [2] 0.875% | activity, negative = inhibition [3] 7.69% | Potency [4] > 20.6 µM

Cn1c(NCc2cccnc2)nc2c1c(=O)n(Cc1ccccc1F)c(=O)n2C
inactive: activity change, negative = inhibition [1] -1.33% | activity change, negative = inhibition [2] -10.3% | activity, negative = inhibition [3] -20.6% | Potency [4] > 20.6 µM

Nc1nnnn1/N=C/c1cccc(Oc2ccccc2)c1
inactive: activity change, negative = inhibition [1] -4.47% | activity change, negative = inhibition [2] -18.6% | activity, negative = inhibition [3] 10.9% | Potency [4] > 20.6 µM

COc1cccc(C(=O)N2CCN(Cc3ccccn3)CC2)c1OC
inactive: activity change, negative = inhibition [1] 2.17% | activity change, negative = inhibition [2] 7.94% | activity, negative = inhibition [3] 7.75% | Potency [4] > 20.6 µM

Cn1c(SCC(=O)N2CCOCC2)nnc1-c1cccc(NC(=O)c2ccccc2F)c1
inactive: activity change, negative = inhibition [1] -25.9% | activity change, negative = inhibition [2] -5.78% | activity, negative = inhibition [3] 12% | Potency [4] > 20.6 µM

O=c1cc(NCc2ccccc2)nc2n1CCCS2
inactive: activity change, negative = inhibition [1] 5.41% | activity change, negative = inhibition [2] 19% | activity, negative = inhibition [3] -19.7% | Potency [4] > 20.6 µM

CC1CC(C(F)(F)F)n2ncnc2N1 (stereo not given)
inactive: activity change, negative = inhibition [1] 5.99% | activity change, negative = inhibition [2] -3.22% | activity, negative = inhibition [3] 12.9% | Potency [4] > 20.6 µM

CC(=O)N(Cc1ccccc1)c1ccc(C(=O)O)cc1
inactive: activity change, negative = inhibition [1] 1.39% | activity change, negative = inhibition [2] -12.1% | activity, negative = inhibition [3] 13.1% | Potency [4] > 20.6 µM

O=C(Nc1ccc2c(c1)OCCO2)c1ccc(Br)o1
inactive: activity change, negative = inhibition [1] -1.9% | activity change, negative = inhibition [2] 6.17% | activity, negative = inhibition [3] 6.03% | Potency [4] > 20.6 µM

CN(C)c1ccc(C=NCCC2(O)CCOC(C)(C)C2)cc1 (stereo not given)
inactive: activity change, negative = inhibition [1] 0.733% | activity change, negative = inhibition [2] 4.94% | activity, negative = inhibition [3] -0.198% | Potency [4] > 20.6 µM

Cc1cc(C)n(CC2CC(=O)N(c3ccc(Cl)c(Cl)c3)C2=O)n1 (stereo not given)
inactive: activity change, negative = inhibition [1] -14.3% | activity change, negative = inhibition [2] -11.5% | activity, negative = inhibition [3] 0.577% | Potency [4] > 20.6 µM

CCOC(=O)CCc1c(C)c(C#N)c2nc3ccccc3n2c1-n1ccnc1
inactive: activity change, negative = inhibition [1] -6.27% | activity change, negative = inhibition [2] 10% | activity, negative = inhibition [3] 14.7% | Potency [4] > 20.6 µM
